Rows were chosen to be rich in hits. Some 2.4% of all compounds tested hit in one or more screens of this group.
TLR9-MyD88 inh = inhibitors of TLR9-MyD88 association in cells, primary screen, cell-based, CHO, BLA complementation, fluorescence | Toll-like receptor 9 (Homo sapiens) + Myeloid differentiation primary response protein … | CCF4 FRET ratio | inhibition, % at 4.98 µM | actives 0.21% (n = 340,000) | AID 504734, 2011;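 active means inhibition above the mean over all tested compounds plus 3 SD, cut at about 21% in these data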
TLR4-MyD88 BLA = inhibitors of TLR4-MyD88 association in cells, primary screen, cell-based, HeLa CL3-4, BLA complementation, FRET ratio; Toll-like receptor 4 (Homo sapiens) + Myeloid differentiation primary response protein …; HeLa CL3-4 TLR4/MyD88 BLA complementation; inhibition, % at 8.4 µM; actives 0.18% (n = 200,000); AID 861, 2007; in the data active means inhibition above about 25%
m5-HT2A agonist = mouse Htr2a agonists via beta-arrestin recruitment, primary screen, cell-based, luminescence; activation, % at 7.6 µM; actives 0.66% (n = 360,000); CHO-K1 mHTR2A beta-arrestin complementation; percent of 30 µM serotonin response; AID 624169, 2012;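 active means activation above a run cutoff, the mean activation of all tested compounds plus 3 SD, cut at about 14% in these data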
NOD2 RIPK2 PPI = NOD2-RIPK2 binding disruptors in cells, primary screen, fluorescence, CHO cells, BLA complementation. AID 624267, 2012. Receptor-interacting serine/threonine-protein kinase 2 (Homo sapiens), O43353. CCF4 ratio. inhibition, % at 4.98 µM. actives 0.38% (n = 360,000); in the data active means inhibition above about 21%
CRFBP-R2 block = antagonists of CRF-BP/CRF-R2 complex, primary screen, cell-based, HEK293, calcium dye fluorescence, uHTS; inhibition, % at 11.8 µM; actives 0.59% (n = 350,000); AID 588475, 2011; CRF-induced calcium fluorescence;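 active means inhibition of the ligand-induced calcium signal above about 50% at the single tested concentration, limit read from the data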
ABHD5-PLIN5 inh = ABHD5-PLIN5 interaction inhibitors, primary screen, cell lysate, split luciferase complementation, luminescence; actives 0.78% (n = 360,000); Perilipin-5 (Homo sapiens) + 1-acylglycerol-3-phosphate O-acyltransferase ABHD5 (Homo …; Split G. princeps luciferase complementation, 4 h; inhibition, % at 4 µM; AID 602281, 2012;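 active means inhibition above the mean inhibition across every tested compound plus 3 SD, cut at about 22% in these data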
Target sequence (Q00G26 whole entry, looked up): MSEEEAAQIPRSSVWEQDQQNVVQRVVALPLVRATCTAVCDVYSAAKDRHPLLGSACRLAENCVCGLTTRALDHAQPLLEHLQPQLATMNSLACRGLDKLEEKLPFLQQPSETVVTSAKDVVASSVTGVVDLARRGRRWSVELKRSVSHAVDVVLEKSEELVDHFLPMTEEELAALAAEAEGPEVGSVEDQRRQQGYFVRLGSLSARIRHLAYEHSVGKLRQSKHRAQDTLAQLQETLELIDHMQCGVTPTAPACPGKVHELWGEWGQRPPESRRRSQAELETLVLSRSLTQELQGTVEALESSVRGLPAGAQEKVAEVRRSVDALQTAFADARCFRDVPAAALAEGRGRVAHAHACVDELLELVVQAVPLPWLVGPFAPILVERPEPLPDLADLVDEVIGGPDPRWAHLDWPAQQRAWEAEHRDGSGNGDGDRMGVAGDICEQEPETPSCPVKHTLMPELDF
Target sequence (Q8WTS1 whole entry, looked up): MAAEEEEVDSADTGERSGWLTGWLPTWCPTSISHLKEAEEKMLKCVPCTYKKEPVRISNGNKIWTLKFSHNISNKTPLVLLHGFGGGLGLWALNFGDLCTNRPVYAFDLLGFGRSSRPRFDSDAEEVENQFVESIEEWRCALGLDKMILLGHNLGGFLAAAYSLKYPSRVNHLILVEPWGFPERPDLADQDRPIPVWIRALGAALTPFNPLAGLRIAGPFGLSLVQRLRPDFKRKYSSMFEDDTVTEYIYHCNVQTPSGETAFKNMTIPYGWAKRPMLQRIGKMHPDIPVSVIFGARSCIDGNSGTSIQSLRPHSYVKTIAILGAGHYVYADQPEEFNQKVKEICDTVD
MOR ag counter = OPRM1 agonists via beta-arrestin recruitment, confirmation, counter-screen for mouse HTR2A agonist project, cell-based, luminescence, single concentration; shares compounds with m5-HT2A agonist; activation, % at 9.3 µM; U2OS OPRM1 beta-arrestin PathHunter; DMSO 0%, DAMGO 9.3 µM 100%; actives 5.3% (n = 2,300);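 active means mean activation above the mean of DMSO-only wells plus 3 SD, cut at about 0.5% in these data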
m5-HT2A ag conf = mouse HTR2A agonists, beta-arrestin recruitment, confirmation, cell-based, luminescence, CHO-K1 PathHunter, triplicate. shares compounds with m5-HT2A agonist. DMSO 0%, 30 µM serotonin 100%. activation, % at 7.6 µM. actives 19% (n = 2,300). AID 624381, 2012;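 active means mean activation across triplicates above the hit threshold derived in the original primary screen, cut at about 15% in these data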
Hits are given with their value.

Results for c1ccc2oc(N3CCNCC3)nc2c1 ?
TLR9-MyD88 inh: inactive; TLR4-MyD88 BLA: inactive; m5-HT2A agonist: 29; NOD2 RIPK2 PPI: inactive; CRFBP-R2 block: inactive; ABHD5-PLIN5 inh: inactive; MOR ag counter: inactive; m5-HT2A ag conf: inactive

Results for COC(=O)[C@@]1(Sc2ccc(C)cc2)CC(=O)N(P(=O)(OC)OC)[C@@H]1c1ccccc1 ?
m5-HT2A agonist: inactive; NOD2 RIPK2 PPI: inactive; ABHD5-PLIN5 inh: inactive

What do the screens show for `Clc1ccccc1CN1CCN(c2ccccc2)CC1`?
TLR9-MyD88 inh: inactive; TLR4-MyD88 BLA: inactive; m5-HT2A agonist: 27; NOD2 RIPK2 PPI: inactive; CRFBP-R2 block: inactive; ABHD5-PLIN5 inh: inactive; MOR ag counter: inactive; m5-HT2A ag conf: 53

How did CC(C)N1CCOC(c2ccc(O)c(O)c2)C1 (stereo not drawn) do in these assays?
m5-HT2A agonist: 35; NOD2 RIPK2 PPI: inactive; ABHD5-PLIN5 inh: inactive; MOR ag counter: inactive; m5-HT2A ag conf: 113

Results for C[C@@H]1O[C@@H](O[C@@H]2C=C3CC[C@@H]4C(CC[C@]5(C)[C@@H](c6ccc(=O)oc6)CC[C@]45O)[C@@]3(C)CC2)[C@H](O)[C@H](O)[C@H]1O (stereo partly drawn) ?
TLR9-MyD88 inh: inactive; m5-HT2A agonist: 18; NOD2 RIPK2 PPI: inactive; CRFBP-R2 block: inactive; ABHD5-PLIN5 inh: inactive; MOR ag counter: 6.3; m5-HT2A ag conf: inactive

How did Cc1ccc(-n2c(O)c(C=Nc3ccc(S(N)(=O)=O)cc3)c(=O)[nH]c2=O)cc1 do in these assays?
TLR9-MyD88 inh: inactive; TLR4-MyD88 BLA: inactive; m5-HT2A agonist: inactive; NOD2 RIPK2 PPI: inactive; CRFBP-R2 block: inactive; ABHD5-PLIN5 inh: inactive

Results for CCCN(CCC)C1CCc2ccc(O)cc2C1 (stereo not drawn) ?
TLR9-MyD88 inh: inactive; m5-HT2A agonist: 60; NOD2 RIPK2 PPI: inactive; CRFBP-R2 block: inactive; ABHD5-PLIN5 inh: inactive; MOR ag counter: inactive; m5-HT2A ag conf: 179

How did CC(N)Cc1c[nH]c2ccc(Cl)cc12 (stereo not drawn) do in these assays?
TLR9-MyD88 inh: inactive; TLR4-MyD88 BLA: inactive; m5-HT2A agonist: 80; NOD2 RIPK2 PPI: inactive; CRFBP-R2 block: inactive; ABHD5-PLIN5 inh: inactive; MOR ag counter: inactive; m5-HT2A ag conf: 55

Results for Cn1c(=O)cc(SCC(=O)N2CCC3(CC2)OCCO3)c2ccc(Cl)cc21 ?
TLR9-MyD88 inh: inactive; TLR4-MyD88 BLA: inactive; m5-HT2A agonist: 16; NOD2 RIPK2 PPI: inactive; CRFBP-R2 block: inactive; ABHD5-PLIN5 inh: inactive; MOR ag counter: inactive; m5-HT2A ag conf: inactive

What do the screens show for `CC(=O)OC(C)(C)/C=C/C(=O)C(C)(O)C1[C@H](O)C[C@@]2(C)C3CC=C4C(CC[C@@H](O)C4(C)C)[C@]3(CO)C(=O)C[C@]12C` (stereo partly drawn)?
TLR9-MyD88 inh: inactive; m5-HT2A agonist: 25; NOD2 RIPK2 PPI: inactive; CRFBP-R2 block: inactive; ABHD5-PLIN5 inh: inactive; MOR ag counter: inactive; m5-HT2A ag conf: inactive

What do the screens show for `O=C(NN=Cc1ccc(N(CCCl)CCCl)cc1)C(=O)c1c[nH]c2ccccc12`?
TLR9-MyD88 inh: inactive; m5-HT2A agonist: inactive; NOD2 RIPK2 PPI: inactive; CRFBP-R2 block: inactive; ABHD5-PLIN5 inh: inactive

How did O=S(=O)(c1cccc2ccccc12)N1Cc2ccccc2-n2nncc2C1 do in these assays?
TLR9-MyD88 inh: inactive; m5-HT2A agonist: inactive; NOD2 RIPK2 PPI: inactive; CRFBP-R2 block: inactive; ABHD5-PLIN5 inh: inactive

How did CNCCc1ccc(O)c(O)c1 do in these assays?
TLR9-MyD88 inh: inactive; m5-HT2A agonist: 28; NOD2 RIPK2 PPI: inactive; CRFBP-R2 block: inactive; ABHD5-PLIN5 inh: inactive; MOR ag counter: inactive; m5-HT2A ag conf: 161

How did COc1ccc(CN2Cc3cnnn3-c3ccccc3C2C)cc1 (stereo not drawn) do in these assays?
TLR9-MyD88 inh: inactive; m5-HT2A agonist: inactive; NOD2 RIPK2 PPI: inactive; CRFBP-R2 block: inactive; ABHD5-PLIN5 inh: inactive

What do the screens show for `COc1ccc(C=C2C(=O)N(C)C(=O)N(C)C2=O)cc1COc1ccc(NC(C)=O)cc1`?
TLR9-MyD88 inh: inactive; m5-HT2A agonist: inactive; NOD2 RIPK2 PPI: inactive; CRFBP-R2 block: inactive; ABHD5-PLIN5 inh: inactive

Results for CC1=C[C@@H]2c3cccc4[nH]cc(c34)C[C@H]2N(C)C1 ?
TLR9-MyD88 inh: inactive; m5-HT2A agonist: 28; NOD2 RIPK2 PPI: inactive; CRFBP-R2 block: inactive; ABHD5-PLIN5 inh: inactive; MOR ag counter: 0.8; m5-HT2A ag conf: 144

Results for CC(=NNC(=S)N1CC2CCC(CC2)C1)c1nccs1 ?
TLR9-MyD88 inh: inactive; m5-HT2A agonist: inactive; NOD2 RIPK2 PPI: inactive; CRFBP-R2 block: inactive; ABHD5-PLIN5 inh: inactive

What do the screens show for `CCCN1CC[C@@H]2c3cc(O)ccc3CC[C@@H]21`?
TLR9-MyD88 inh: inactive; m5-HT2A agonist: 17; NOD2 RIPK2 PPI: inactive; CRFBP-R2 block: inactive; ABHD5-PLIN5 inh: inactive; MOR ag counter: inactive; m5-HT2A ag conf: 49

Results for CC(NCc1ccc(Cl)c(Cl)c1)C(O)c1ccccc1 (stereo not drawn) ?
TLR9-MyD88 inh: inactive; TLR4-MyD88 BLA: inactive; m5-HT2A agonist: 16; NOD2 RIPK2 PPI: inactive; CRFBP-R2 block: inactive; ABHD5-PLIN5 inh: inactive; MOR ag counter: inactive; m5-HT2A ag conf: inactive

How did CC1=C(C)CN2CC(C#N)=C(N)C2C1 (stereo not drawn) do in these assays?
m5-HT2A agonist: inactive; NOD2 RIPK2 PPI: inactive; ABHD5-PLIN5 inh: inactive

What do the screens show for `C[C@@H]1O[C@@H](O[C@@H]2C=C3CCC4C(CC[C@]5(C)[C@@H](c6ccc(=O)oc6)CC[C@]45O)[C@@]3(C)CC2)[C@H](O)[C@H](O)[C@H]1O` (stereo partly drawn)?
TLR9-MyD88 inh: inactive; m5-HT2A agonist: 16; NOD2 RIPK2 PPI: inactive; CRFBP-R2 block: inactive; ABHD5-PLIN5 inh: inactive; MOR ag counter: 7.7; m5-HT2A ag conf: 28

High-throughput results: PubChem, several laboratories
